# PubChem BioAssay (EPA / NIEHS)
# Results filed as inconclusive are left out. Some structures have more than one record in an assay (separate samples or runs), and their calls can disagree. Activity calls are given as the source filed them. How the source made its calls, unless noted: active means hit-call score of the fitted dose curve at least 0.9, where 1 is the maximum; inactive means score below 0.9.
# Tests used:
# [1] = biological target: Estrogen-related receptor gamma (Homo sapiens) (UniProt P62508); assay: ATG_ERRg_TRANS: Attagene TRANS-FACTORIAL HepG2 Assay for human Estrogen-Related Receptor gamma (ERRg) (AID 2282977; active means hit-call score of the fitted dose curve at least 0.9, where 1 is the maximum;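 further: hits increase reporter signal over DMSO so potencies reflect activators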); settings: HepG2 Attagene TRANS reporter, ERRg transactivation
# Sequence of Estrogen-related receptor gamma (Homo sapiens) (P62508 whole entry, looked up, the tested form may be a part): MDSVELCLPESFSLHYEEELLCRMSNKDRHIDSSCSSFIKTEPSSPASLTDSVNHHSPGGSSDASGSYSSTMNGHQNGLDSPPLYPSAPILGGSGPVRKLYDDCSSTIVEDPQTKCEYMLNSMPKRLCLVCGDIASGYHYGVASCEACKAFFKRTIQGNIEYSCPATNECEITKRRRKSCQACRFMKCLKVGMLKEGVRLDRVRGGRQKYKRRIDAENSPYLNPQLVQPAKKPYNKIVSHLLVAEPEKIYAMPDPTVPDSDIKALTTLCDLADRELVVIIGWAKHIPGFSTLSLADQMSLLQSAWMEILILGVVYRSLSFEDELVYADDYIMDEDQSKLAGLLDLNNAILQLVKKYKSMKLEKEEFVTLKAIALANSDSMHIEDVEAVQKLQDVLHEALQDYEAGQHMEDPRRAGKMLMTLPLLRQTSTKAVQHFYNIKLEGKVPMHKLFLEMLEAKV
# Method in brief: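 HepG2 cells transiently transfected with multiplexed GAL4-UAS reporter units and chimeric NR-Gal4 constructs were exposed to test chemicals for 24 h. Reporter mRNA was measured by RT-PCR, 6-FAM primer extension, HpaI digestion and capillary electrophoresis; gain-of-signal versus DMSO.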
# [2] = biological target: Bile acid receptor (Homo sapiens) (UniProt Q96RI1); assay: ATG_FXR_TRANS: Attagene TRANS-FACTORIAL HepG2 Assay for Farnesoid X Receptor (FXR) (AID 2282979; active means hit-call score of the fitted dose curve at least 0.9, where 1 is the maximum;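 further: hits raise reporter mRNA above DMSO so AC50 marks FXR activation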); settings: HepG2 Attagene TRANS FXR-GAL4 reporter transcription
# Sequence of Bile acid receptor (Homo sapiens) (Q96RI1 whole entry, looked up, the tested form may be a part): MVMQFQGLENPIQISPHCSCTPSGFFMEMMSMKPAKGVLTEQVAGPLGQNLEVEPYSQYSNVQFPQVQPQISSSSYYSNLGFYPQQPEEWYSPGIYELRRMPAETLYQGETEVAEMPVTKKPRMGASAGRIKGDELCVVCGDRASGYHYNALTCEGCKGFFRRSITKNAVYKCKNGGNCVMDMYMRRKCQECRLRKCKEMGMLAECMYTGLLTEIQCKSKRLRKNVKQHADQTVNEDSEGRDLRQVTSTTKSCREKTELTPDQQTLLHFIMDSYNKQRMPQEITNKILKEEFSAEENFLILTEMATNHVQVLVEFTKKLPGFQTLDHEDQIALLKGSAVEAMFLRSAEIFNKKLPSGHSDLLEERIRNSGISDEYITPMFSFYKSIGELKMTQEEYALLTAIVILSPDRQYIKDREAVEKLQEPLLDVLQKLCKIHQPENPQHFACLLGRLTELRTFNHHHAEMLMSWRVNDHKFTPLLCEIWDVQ
# Method in brief: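 Reporter transcripts from transfected HepG2 cells were measured 24 h after dosing, using RT-PCR with capillary electrophoresis of 6-FAM-labelled fragments. The read-out reflects activity of exogenous FXR-Gal4 chimera on GAL4-UAS units, with induction relative to DMSO.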
# [3] = biological target: Oxysterols receptor LXR-alpha (Homo sapiens) (UniProt Q13133); assay: ATG_LXRa_TRANS: Attagene TRANS-FACTORIAL HepG2 Assay for human Liver X Receptor alpha (LXRa) (AID 2282980; active means hit-call score of the fitted dose curve at least 0.9, where 1 is the maximum); settings: HepG2 Attagene TRANS reporter, LXRa transactivation
# Sequence of Oxysterols receptor LXR-alpha (Homo sapiens) (Q13133 whole entry, looked up, the tested form may be a part): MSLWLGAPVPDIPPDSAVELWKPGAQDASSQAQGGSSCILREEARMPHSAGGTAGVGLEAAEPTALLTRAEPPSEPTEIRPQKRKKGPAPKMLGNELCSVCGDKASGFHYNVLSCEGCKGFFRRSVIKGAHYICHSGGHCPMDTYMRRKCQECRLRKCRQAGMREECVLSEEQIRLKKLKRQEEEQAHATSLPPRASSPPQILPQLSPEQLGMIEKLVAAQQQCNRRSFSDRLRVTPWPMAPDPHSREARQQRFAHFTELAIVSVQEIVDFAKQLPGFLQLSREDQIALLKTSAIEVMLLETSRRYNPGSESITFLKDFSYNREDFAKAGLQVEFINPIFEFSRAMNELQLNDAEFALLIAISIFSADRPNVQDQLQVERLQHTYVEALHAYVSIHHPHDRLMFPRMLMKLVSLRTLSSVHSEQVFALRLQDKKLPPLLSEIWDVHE
# Method in brief: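 Chemical-induced reporter mRNA measured by RT-PCR with fluorescent labelling and capillary electrophoresis after 24 h dosing of transiently transfected HepG2 cells expressing exogenous NR-Gal4 chimeras; increases scored against DMSO baseline.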
# [4] = ATG_M_06_TRANS: Attagene TRANS-FACTORIAL HepG2 Assay for M06 Transcription Factor (Internal Marker) (AID 2282983; active means hit-call score of the fitted dose curve at least 0.9, where 1 is the maximum;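 further: reporter transcript level by RT-PCR then capillary electrophoresis fluorescence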); settings: HepG2 Attagene TRANS M06 internal marker reporter
# Method in brief: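 Cells: HepG2, transient multi-reporter transfection. Exposure: 24 h. Detection: RT-PCR, 6-FAM labelling, HpaI digestion (2 h, 37 °C), capillary electrophoresis. Baseline: DMSO.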
# [5] = ATG_M_32_TRANS: Attagene TRANS-FACTORIAL HepG2 Assay for M32 Transcription Factor (Internal Marker) (AID 2282984; active means hit-call score of the fitted dose curve at least 0.9, where 1 is the maximum;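 further: transcript level of a background control reporter unit measured by RT-PCR and capillary electrophoresis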); settings: HepG2 Attagene TRANS M32 internal marker reporter
# Method in brief: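 HepG2 cells transiently transfected with multiple GAL4-UAS reporter transcription units, dosed for 24 hours; reporter mRNA quantified by RT-PCR, 6-FAM primer extension, HpaI digestion and capillary electrophoresis. Gain-of-signal fitted versus DMSO baseline; internal background-control marker.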
# [6] = biological target: Nuclear receptor subfamily 4 group A member 2 (Homo sapiens) (UniProt P43354); assay: ATG_NURR1_TRANS: Attagene TRANS-FACTORIAL HepG2 Assay for human Nuclear Receptor Related Protein 1 (NURR1) (AID 2282985; active means hit-call score of the fitted dose curve at least 0.9, where 1 is the maximum); settings: HepG2 Attagene TRANS reporter, mRNA readout
# Sequence of Nuclear receptor subfamily 4 group A member 2 (Homo sapiens) (P43354 whole entry, looked up, the tested form may be a part): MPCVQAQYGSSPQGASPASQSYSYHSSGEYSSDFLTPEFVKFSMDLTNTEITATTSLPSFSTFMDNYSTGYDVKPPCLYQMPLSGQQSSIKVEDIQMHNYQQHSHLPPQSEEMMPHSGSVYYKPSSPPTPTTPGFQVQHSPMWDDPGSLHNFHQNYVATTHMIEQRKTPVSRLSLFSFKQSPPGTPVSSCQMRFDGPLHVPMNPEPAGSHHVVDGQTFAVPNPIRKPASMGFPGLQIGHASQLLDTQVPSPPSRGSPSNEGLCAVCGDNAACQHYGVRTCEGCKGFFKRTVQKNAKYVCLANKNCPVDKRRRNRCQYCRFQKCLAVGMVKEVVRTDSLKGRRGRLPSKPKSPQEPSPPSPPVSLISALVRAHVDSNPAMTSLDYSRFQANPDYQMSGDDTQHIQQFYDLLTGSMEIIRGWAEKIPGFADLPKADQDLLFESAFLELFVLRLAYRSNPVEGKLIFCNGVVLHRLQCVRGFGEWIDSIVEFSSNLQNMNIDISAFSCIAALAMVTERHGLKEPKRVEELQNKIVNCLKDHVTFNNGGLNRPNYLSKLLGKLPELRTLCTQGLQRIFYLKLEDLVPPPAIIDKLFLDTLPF
# Method in brief: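 HepG2 cells transiently transfected with GAL4-UAS reporter units and chimeric NR-Gal4 constructs; chemical exposure 24 h. Reporter mRNA quantified by RT-PCR, fluorescent labelling and capillary electrophoresis; gain of signal fitted relative to DMSO baseline.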
# [7] = biological target: Transcriptional activator Myb (Homo sapiens) (UniProt P10242); assay: ATG_Myb_CIS: Attagene CIS-FACTORIAL HepG2 Assay for human Myeloblastosis (Myb) Proto-Oncogene Transcription Factor (AID 2282986); settings: HepG2 Attagene CIS-FACTORIAL Myb reporter transcription; actives raise or lower the signal
# Sequence of Transcriptional activator Myb (Homo sapiens) (P10242 whole entry, looked up): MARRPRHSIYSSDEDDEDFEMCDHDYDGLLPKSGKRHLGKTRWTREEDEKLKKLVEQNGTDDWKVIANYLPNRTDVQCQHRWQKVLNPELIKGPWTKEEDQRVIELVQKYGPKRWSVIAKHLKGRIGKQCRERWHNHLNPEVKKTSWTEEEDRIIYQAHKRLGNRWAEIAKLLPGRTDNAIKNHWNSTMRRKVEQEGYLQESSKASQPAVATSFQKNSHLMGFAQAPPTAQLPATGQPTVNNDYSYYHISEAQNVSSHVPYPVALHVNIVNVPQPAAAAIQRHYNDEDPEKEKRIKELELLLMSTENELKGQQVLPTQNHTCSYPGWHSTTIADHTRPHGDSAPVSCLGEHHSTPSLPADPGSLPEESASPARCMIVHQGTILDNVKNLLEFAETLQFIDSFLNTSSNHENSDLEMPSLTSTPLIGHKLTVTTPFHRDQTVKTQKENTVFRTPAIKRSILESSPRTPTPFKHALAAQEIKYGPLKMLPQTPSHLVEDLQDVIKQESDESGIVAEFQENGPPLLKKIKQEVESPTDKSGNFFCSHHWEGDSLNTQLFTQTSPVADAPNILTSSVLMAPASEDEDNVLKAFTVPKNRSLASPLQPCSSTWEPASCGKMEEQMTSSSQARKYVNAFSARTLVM
# Method in brief: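 Multiplexed cis-reporter system in HepG2: transient transfection, 24 h treatment, mRNA readout by RT-PCR and capillary electrophoresis. Both increases and decreases are scored versus DMSO negative control.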
# [8] = biological target: Nuclear respiratory factor 1 (Homo sapiens) (UniProt Q16656); assay: ATG_NRF1_CIS: Attagene CIS-FACTORIAL HepG2 Assay for human Nuclear Respiratory Factor 1 (NRF1) Orphan Gene (AID 2282987); settings: HepG2 NRF1 cis-element reporter, Attagene multiplex; actives raise or lower the signal
# Sequence of Nuclear respiratory factor 1 (Homo sapiens) (Q16656 whole entry, looked up): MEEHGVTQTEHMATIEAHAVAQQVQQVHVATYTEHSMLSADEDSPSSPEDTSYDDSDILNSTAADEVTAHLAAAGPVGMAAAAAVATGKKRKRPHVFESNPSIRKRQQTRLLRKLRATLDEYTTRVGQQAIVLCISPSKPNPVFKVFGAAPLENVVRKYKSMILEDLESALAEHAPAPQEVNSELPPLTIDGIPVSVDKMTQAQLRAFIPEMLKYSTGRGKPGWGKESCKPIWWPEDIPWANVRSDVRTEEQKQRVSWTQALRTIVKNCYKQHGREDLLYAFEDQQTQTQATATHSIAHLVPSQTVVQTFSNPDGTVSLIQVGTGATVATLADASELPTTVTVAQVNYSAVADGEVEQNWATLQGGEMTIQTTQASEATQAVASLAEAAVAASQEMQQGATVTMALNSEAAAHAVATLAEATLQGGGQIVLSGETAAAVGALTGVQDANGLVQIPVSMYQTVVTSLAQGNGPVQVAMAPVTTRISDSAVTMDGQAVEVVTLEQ
# Method in brief: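 Endogenous factor activity was captured via cis-element-driven reporter transcripts in HepG2 cells. Following 24 h chemical treatment, transcripts were quantified by RT-PCR and capillary electrophoresis.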
# [9] = ATG_NFI_CIS: Attagene CIS-FACTORIAL HepG2 Assay for human Nuclear Factor I (NFI) (AID 2282989); settings: HepG2 cis-regulatory reporter, NFI response element transcription; actives raise or lower the signal
# Method in brief: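 Reporter transcription driven by endogenous transcription factors in HepG2 cells; 24 h treatment. Quantitation by labelled RT-PCR fragments on capillary electrophoresis, gain- or loss-of-signal relative to DMSO.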
# [10] = biological target: Myc proto-oncogene protein (Homo sapiens) (UniProt P01106); assay: ATG_Myc_CIS: Attagene CIS-FACTORIAL HepG2 Assay for human Myelocytomatosis (Myc) Proto-Oncogene Transcription Factor (AID 2282990); settings: HepG2, Attagene cis-reporter transcription factor activity; actives raise or lower the signal
# Sequence of Myc proto-oncogene protein (Homo sapiens) (P01106 whole entry, looked up): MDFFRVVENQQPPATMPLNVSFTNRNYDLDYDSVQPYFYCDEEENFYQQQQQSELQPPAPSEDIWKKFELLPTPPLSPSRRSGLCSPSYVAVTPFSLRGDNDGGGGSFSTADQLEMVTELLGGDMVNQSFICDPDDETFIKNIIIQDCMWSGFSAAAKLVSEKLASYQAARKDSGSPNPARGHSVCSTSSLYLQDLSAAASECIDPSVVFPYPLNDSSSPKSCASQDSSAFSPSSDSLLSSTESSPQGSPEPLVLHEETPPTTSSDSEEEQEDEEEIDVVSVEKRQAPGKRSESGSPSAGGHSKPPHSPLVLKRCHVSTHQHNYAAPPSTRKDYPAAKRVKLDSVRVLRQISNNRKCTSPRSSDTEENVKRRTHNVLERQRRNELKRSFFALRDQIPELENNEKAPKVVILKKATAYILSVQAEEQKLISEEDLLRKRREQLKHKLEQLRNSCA
# Method in brief: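 HepG2 cells transiently transfected with multiple cis-promoter-driven reporter transcription units, so endogenous TF activity is read. After 24 h compound exposure, reporter mRNA was quantified by RT-PCR, 6-FAM labelling, HpaI digestion and capillary electrophoresis; bidirectional fit versus DMSO.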
# [11] = ATG_NF_kB_CIS: Attagene CIS-FACTORIAL HepG2 Assay for human Nuclear Factor Kappa B (NF-kB) (AID 2282991); settings: HepG2 Attagene cis-factorial NF-kB reporter mRNA; actives raise or lower the signal
# Method in brief: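 After 24 h compound incubation, transfected HepG2 cells yield total RNA; reporter cDNA is PCR-amplified, end-labelled with 6-FAM, HpaI-digested and analysed on a genetic analyser. Endogenous factor activity, DMSO-referenced bidirectional fit.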
# [12] = ATG_NRF2_ARE_CIS: Attagene CIS-FACTORIAL HepG2 Assay for human Nuclear Factor Erythroid 2 Related Factor 2 (NFR2) response to Antioxidant Response Elements (ARE) (AID 2282992); settings: HepG2 Attagene ARE/NRF2 reporter, transcription factor activity; actives raise or lower the signal;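 on AC50: reporter mRNA level measured by RT-PCR and capillary electrophoresis fluorescence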
# Method in brief: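 Transient MRTU transfection of HepG2; 24 h compound exposure; TriZol RNA, RT with oligo(dT), PCR, 6-FAM primer extension, HpaI cut, CE. Bidirectional fit vs DMSO.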
# [13] = ATG_Oct_MLP_CIS: Attagene CIS-FACTORIAL HepG2 Assay for human Octamer-Binding Transcription Factor (Oct) (AID 2282993); settings: HepG2 Attagene cis-factorial Oct reporter, mRNA; actives raise or lower the signal
# Method in brief: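 Transfected HepG2 cells, 24 h treatment. Reporter mRNA quantified by RT-PCR–capillary electrophoresis; bidirectional fitting against DMSO.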
# [14] = biological target: Cellular tumor antigen p53 (Homo sapiens) (UniProt P04637); assay: ATG_p53_CIS: Attagene CIS-FACTORIAL HepG2 Assay for human p53 Transcription Factor (AID 2282994); settings: HepG2 p53 cis-element reporter, Attagene mRNA; actives raise or lower the signal
# Sequence of Cellular tumor antigen p53 (Homo sapiens) (P04637 whole entry, looked up): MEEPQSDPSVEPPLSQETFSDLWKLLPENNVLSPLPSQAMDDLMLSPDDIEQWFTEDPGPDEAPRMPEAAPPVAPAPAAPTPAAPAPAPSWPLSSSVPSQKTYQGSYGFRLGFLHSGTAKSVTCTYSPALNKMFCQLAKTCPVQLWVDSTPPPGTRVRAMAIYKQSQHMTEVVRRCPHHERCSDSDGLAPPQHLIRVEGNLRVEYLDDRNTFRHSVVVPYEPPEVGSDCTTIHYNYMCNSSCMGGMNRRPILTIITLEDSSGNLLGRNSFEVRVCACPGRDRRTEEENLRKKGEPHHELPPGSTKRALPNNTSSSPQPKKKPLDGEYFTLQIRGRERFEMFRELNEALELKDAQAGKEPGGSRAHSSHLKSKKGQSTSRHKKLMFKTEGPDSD
# Method in brief: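 HepG2, transient MRTU transfection (cis promoter elements, endogenous TFs); 24 h dosing; RNA isolation, RT-PCR, 6-FAM primer extension, HpaI digest, CE fluorescence; bidirectional fit vs DMSO.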
# [15] = BSK_3C_TissueFactor: BioMAP Diversity Plus: 3C Assay for Tissue Factor Biomarker Activity (AID 2282997); settings: BioMAP 3C HUVEC, tissue factor biomarker readout; actives raise or lower the signal
# Method in brief: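 Dosing of human umbilical vein endothelial cells preceded a 24 h incubation. Tissue Factor was then read by ELISA, with increases and decreases both scored relative to DMSO controls.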
# [16] = BSK_3C_uPAR: BioMAP Diversity Plus: 3C Assay for Urokinase-type plasminogen activator receptor (uPAR) Biomarker Activity (AID 2282998); settings: BioMAP 3C HUVEC, uPAR biomarker ELISA; actives raise or lower the signal
# Method in brief: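 Readout: ELISA for surface uPAR. System: human umbilical vein endothelial primary cells, 24 h after chemical exposure. Analysis: bidirectional fit, DMSO baseline.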
# [17] = BSK_3C_VCAM1: BioMAP Diversity Plus: 3C Assay for Vascular cell adhesion molecule 1 (VCAM1) Biomarker Activity (AID 2282999); settings: BioMAP 3C HUVEC, VCAM1 ELISA, cytokine-stimulated; actives raise or lower the signal
# Method in brief: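 Human umbilical vein endothelial cells were dosed with compound for 24 h, after which cell-surface VCAM-1 was quantified by ELISA. Bidirectional curve fitting used DMSO as negative control and activity baseline.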
# [18] = biological target: Glucocorticoid receptor (Homo sapiens) (UniProt P04150); assay: ATG_GR_TRANS: Attagene TRANS-FACTORIAL HepG2 Assay for human Glucocorticoid Receptor (GR) (AID 2282978; active means hit-call score of the fitted dose curve at least 0.9, where 1 is the maximum;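 further: activators score as hits since higher reporter transcript over DMSO is fitted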); settings: HepG2 Attagene TRANS GR reporter, mRNA transcription
# Method in brief: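 HepG2 transient transfection, multiple reporter units, GAL4-UAS under NR-GAL4 chimera control. 24 h treatment. Reporter mRNA by RT-PCR/CE fluorescence, DMSO as negative control.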
# [19] = biological target: Oxysterols receptor LXR-beta (Homo sapiens) (UniProt P55055); assay: ATG_LXRb_TRANS: Attagene TRANS-FACTORIAL HepG2 Assay for human Liver X Receptor beta (LXRb) (AID 2282981; active means hit-call score of the fitted dose curve at least 0.9, where 1 is the maximum); settings: HepG2 Attagene TRANS GAL4-LXRb reporter, mRNA
# Sequence of Oxysterols receptor LXR-beta (Homo sapiens) (P55055 whole entry, looked up, the tested form may be a part): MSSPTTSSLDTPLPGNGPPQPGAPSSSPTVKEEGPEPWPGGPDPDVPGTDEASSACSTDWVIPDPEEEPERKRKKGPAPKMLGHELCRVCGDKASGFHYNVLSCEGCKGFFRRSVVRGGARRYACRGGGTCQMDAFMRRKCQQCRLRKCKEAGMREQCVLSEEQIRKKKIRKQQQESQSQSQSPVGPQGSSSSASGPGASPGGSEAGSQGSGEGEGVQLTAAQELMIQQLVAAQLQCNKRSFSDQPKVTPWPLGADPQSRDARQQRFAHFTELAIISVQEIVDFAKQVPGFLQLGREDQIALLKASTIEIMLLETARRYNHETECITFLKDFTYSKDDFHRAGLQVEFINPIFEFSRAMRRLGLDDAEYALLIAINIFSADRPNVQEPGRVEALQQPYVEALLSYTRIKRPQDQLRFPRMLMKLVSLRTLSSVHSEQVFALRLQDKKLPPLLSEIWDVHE
# Method in brief: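 HepG2 cells transiently transfected with multiple reporter transcription units carrying chimeric NR-Gal4 proteins acting on GAL4-UAS reporters; compound exposure 24 h. Reporter mRNA quantified by RT-PCR, 6-FAM labelling, HpaI digestion and capillary electrophoresis; gain of signal versus DMSO.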
# [20] = biological target: Hepatocyte nuclear factor 4-alpha (Homo sapiens) (UniProt P41235); assay: ATG_HNF4a_TRANS: Attagene TRANS-FACTORIAL HepG2 Assay for human Hepatocyte Nuclear Factor 4 alpha (HNF4a) (AID 2282982; active means hit-call score of the fitted dose curve at least 0.9, where 1 is the maximum); settings: HepG2 HNF4a transactivation reporter, mRNA readout
# Sequence of Hepatocyte nuclear factor 4-alpha (Homo sapiens) (P41235 whole entry, looked up, the tested form may be a part): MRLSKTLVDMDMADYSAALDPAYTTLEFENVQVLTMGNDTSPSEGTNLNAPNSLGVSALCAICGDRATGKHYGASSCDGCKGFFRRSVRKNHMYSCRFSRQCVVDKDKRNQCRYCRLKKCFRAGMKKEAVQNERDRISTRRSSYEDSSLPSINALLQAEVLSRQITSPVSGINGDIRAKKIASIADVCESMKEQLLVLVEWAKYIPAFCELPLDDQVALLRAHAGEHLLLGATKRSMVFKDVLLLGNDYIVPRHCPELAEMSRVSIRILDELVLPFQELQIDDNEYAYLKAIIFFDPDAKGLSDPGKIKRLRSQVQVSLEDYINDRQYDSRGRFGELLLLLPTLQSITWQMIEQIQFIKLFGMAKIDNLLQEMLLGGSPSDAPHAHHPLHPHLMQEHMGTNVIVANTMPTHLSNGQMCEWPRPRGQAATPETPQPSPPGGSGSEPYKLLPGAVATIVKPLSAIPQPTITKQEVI
# Method in brief: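 HepG2 cells transiently transfected with multiplexed GAL4-UAS reporter units responsive to chimeric NR-GAL4 proteins; compound exposure 24 h. Reporter mRNA quantified by RT-PCR, 6-FAM labelling, HpaI digestion and capillary electrophoresis; gain of signal versus DMSO baseline.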
compound,measurement,setting,value
FC(F)C(F)(F)COCC1CO1 (centres undefined),outcome,[1],inactive
same,outcome,[2],inactive
same,outcome,[3],inactive
same,outcome,[4],inactive
same,outcome,[5],inactive
same,outcome,[6],inactive
same,outcome,[7],inactive
same,outcome,[8],inactive
same,outcome,[9],inactive
same,outcome,[10],inactive
same,outcome,[11],inactive
same,outcome,[12],inactive
same,outcome,[13],inactive
same,outcome,[14],inactive
same,outcome,[15],inactive
same,outcome,[16],inactive
same,outcome,[17],inactive
FC(F)=C(F)C(F)(F)C(F)(F)C(F)(F)C(F)(F)C(F)(F)C(F)(F)F,outcome,[1],inactive
same,outcome,[18],inactive
same,outcome,[2],inactive
same,outcome,[3],inactive
same,outcome,[5],inactive
same,outcome,[7],inactive
same,outcome,[8],inactive
same,outcome,[9],inactive
same,outcome,[10],inactive
same,outcome,[11],inactive
same,AC50,[12],86.6 µM (active)
same,outcome,[12],inactive
same,AC50,[13],267 µM (active)
same,outcome,[13],inactive
same,outcome,[14],inactive
same,outcome,[15],inactive
same,outcome,[16],inactive
same,outcome,[17],inactive
OC(Cn1cncn1)(Cn1cncn1)c1ccc(F)cc1F,outcome,[1],inactive
same,outcome,[18],inactive
same,outcome,[19],inactive
same,outcome,[7],inactive
same,outcome,[9],inactive
same,outcome,[10],inactive
same,outcome,[11],inactive
same,outcome,[12],inactive
same,outcome,[13],inactive
same,outcome,[14],inactive
same,outcome,[15],inactive
same,outcome,[16],inactive
same,outcome,[17],inactive
S=P(N1CC1)(N1CC1)N1CC1,outcome,[1],inactive
same,outcome,[18],inactive
same,outcome,[2],inactive
same,outcome,[3],inactive
same,outcome,[19],inactive
same,outcome,[20],inactive
same,outcome,[4],inactive
same,outcome,[5],inactive
same,outcome,[6],inactive
same,outcome,[7],inactive
same,outcome,[8],inactive
same,outcome,[9],inactive
same,outcome,[10],inactive
same,outcome,[11],inactive
same,outcome,[12],inactive
same,AC50,[13],170 µM (active)
same,outcome,[13],inactive
same,outcome,[14],inactive
same,outcome,[15],inactive
same,outcome,[16],inactive
same,outcome,[17],inactive
O=S(=O)(O)c1ccc(N=Nc2c(O)ccc3cc(S(=O)(=O)O)ccc23)cc1,outcome,[1],inactive
same,outcome,[18],inactive
same,outcome,[3],inactive
same,outcome,[20],inactive
same,outcome,[4],inactive
same,outcome,[5],inactive
same,outcome,[7],inactive
same,outcome,[9],inactive
same,outcome,[10],inactive
same,outcome,[11],inactive
same,outcome,[12],inactive
same,outcome,[13],inactive
same,outcome,[15],inactive
same,outcome,[16],inactive
same,outcome,[17],inactive
NNC(=O)c1ccncc1,outcome,[1],inactive
same,outcome,[18],inactive
same,outcome,[19],inactive
same,outcome,[5],inactive
same,outcome,[7],inactive
same,outcome,[9],inactive
same,outcome,[10],inactive
same,outcome,[11],inactive
same,outcome,[12],inactive
same,outcome,[13],inactive
same,outcome,[14],inactive
same,outcome,[15],inactive
same,outcome,[16],inactive
same,outcome,[17],inactive
FC(F)(F)COC(OCC(F)(F)F)OCC(F)(F)F,outcome,[1],inactive
same,outcome,[18],inactive
same,outcome,[2],inactive
same,outcome,[19],inactive
same,outcome,[6],inactive
same,outcome,[7],inactive
same,outcome,[9],inactive
same,outcome,[10],inactive
same,outcome,[11],inactive
same,outcome,[12],inactive
same,outcome,[13],inactive
same,outcome,[14],inactive
same,outcome,[15],inactive
same,outcome,[16],inactive
same,outcome,[17],inactive
